Reference: PubChem BioAssay (EPA / NIEHS)
Results filed as inconclusive are left out. Calls of active or inactive are those of the source. Rule for the calls, unless noted: active = hit-call score of the fitted dose curve at least 0.9, where 1 is the maximum; inactive = score below 0.9.

How the values were obtained:
[1] = ATG_NFI_CIS: Attagene CIS-FACTORIAL HepG2 Assay for human Nuclear Factor I (NFI) (AID 2282989); conditions: HepG2 cis-regulatory reporter, NFI response element transcription; actives raise or lower the signal
Procedure, shortened: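 Read-out: reporter mRNA via RT-PCR plus capillary electrophoresis with fluorescence detection. Transiently transfected HepG2 (endogenous TF activity on cis promoters), 24 h compound exposure; gain or loss of signal fitted against DMSO.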

[2] = target: Myc proto-oncogene protein (Homo sapiens) (UniProt P01106); assay: ATG_Myc_CIS: Attagene CIS-FACTORIAL HepG2 Assay for human Myelocytomatosis (Myc) Proto-Oncogene Transcription Factor (AID 2282990); conditions: HepG2, Attagene cis-reporter transcription factor activity; actives raise or lower the signal
Procedure, shortened: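 Fluorescence intensity of reporter-specific cDNA fragments, separated by capillary electrophoresis, gives the signal. Transfected HepG2 cells carrying cis-promoter reporter constructs are incubated with compound for 24 h; DMSO serves as baseline.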

[3] = ATG_NF_kB_CIS: Attagene CIS-FACTORIAL HepG2 Assay for human Nuclear Factor Kappa B (NF-kB) (AID 2282991); conditions: HepG2 Attagene cis-factorial NF-kB reporter mRNA; actives raise or lower the signal
Procedure, shortened: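 HepG2, transient multi-reporter transfection, cis promoter elements (endogenous TFs). 24 h exposure. Total RNA → RT → PCR → 6-FAM label → HpaI → CE. Gain/loss vs DMSO.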

[4] = ATG_NRF2_ARE_CIS: Attagene CIS-FACTORIAL HepG2 Assay for human Nuclear Factor Erythroid 2 Related Factor 2 (NFR2) response to Antioxidant Response Elements (ARE) (AID 2282992); conditions: HepG2 Attagene ARE/NRF2 reporter, transcription factor activity; actives raise or lower the signal;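 for AC50: reporter mRNA level measured by RT-PCR and capillary electrophoresis fluorescence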
Procedure, shortened: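 Cis-factorial assay: transfected HepG2 reporter library, 24 h dosing, mRNA readout via RT-PCR/CE; DMSO-referenced bidirectional analysis.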

[5] = ATG_Oct_MLP_CIS: Attagene CIS-FACTORIAL HepG2 Assay for human Octamer-Binding Transcription Factor (Oct) (AID 2282993); conditions: HepG2 Attagene cis-factorial Oct reporter, mRNA; actives raise or lower the signal
Procedure, shortened: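 Read-out: reporter mRNA via RT-PCR plus capillary electrophoresis of 6-FAM-labelled fragments. Transiently transfected HepG2, 24 h exposure, endogenous TF activity on cis elements. Gain or loss of signal fitted relative to DMSO.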

[6] = target: Cellular tumor antigen p53 (Homo sapiens) (UniProt P04637); assay: ATG_p53_CIS: Attagene CIS-FACTORIAL HepG2 Assay for human p53 Transcription Factor (AID 2282994); conditions: HepG2 p53 cis-element reporter, Attagene mRNA; actives raise or lower the signal
Procedure, shortened: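 Using HepG2 hepatoma cells carrying cis-acting multiplexed reporters, mRNA induction is detected after a 24 h exposure. Gain- and loss-of-signal responses are fitted relative to DMSO-treated cells.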

[7] = target: human Peroxisome Proliferator-activated Receptor alpha (PPARa), PPARA (gene 5465) (UniProt Q07869); assay: ATG_PPARa_TRANS: Attagene TRANS-FACTORIAL HepG2 Assay for human Peroxisome Proliferator-activated Receptor alpha (PPARa) (AID 2283001; active = hit-call score of the fitted dose curve at least 0.9, where 1 is the maximum;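 for AC50: potency for gain of reporter signal over DMSO so agonist or activator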)
Procedure, shortened: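 HepG2 cells transiently transfected with multiplexed GAL4-UAS reporters driven by exogenous chimeric NR-Gal4 proteins; reporter mRNA measured after 24 h dosing. Read-out by RT-PCR, 6-FAM labelling, HpaI digestion and capillary electrophoresis; gain of signal versus DMSO.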

[8] = target: human Peroxisome Proliferator-activated Receptor delta (PPARd), PPARD (gene 5467) (UniProt Q03181); assay: ATG_PPARd_TRANS: Attagene TRANS-FACTORIAL HepG2 Assay for human Peroxisome Proliferator-activated Receptor delta (PPARd) (AID 2283002; active = hit-call score of the fitted dose curve at least 0.9, where 1 is the maximum)
Procedure, shortened: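 Fluorescence from capillary electrophoresis of labelled RT-PCR reporter fragments gives the signal; DMSO sets baseline. Cells: HepG2 transiently carrying GAL4-UAS reporter units plus chimeric nuclear receptor-Gal4 proteins, exposed to chemicals for 24 h.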

[9] = target: Retinoic acid receptor alpha (Homo sapiens) (UniProt P10276); assay: ATG_RARa_TRANS: Attagene TRANS-FACTORIAL HepG2 Assay for human Retinoic Acid Receptor alpha (RARa) (AID 2283005; active = hit-call score of the fitted dose curve at least 0.9, where 1 is the maximum)
Procedure, shortened: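 HepG2 transiently transfected with multiplex GAL4-UAS reporter units including a human RARa–GAL4 chimera; 24 h compound exposure. Reporter mRNA quantified by RT-PCR, 6-FAM labeling and capillary electrophoresis; gain of signal versus DMSO.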

[10] = target: Peroxisome proliferator-activated receptor gamma (Homo sapiens) (UniProt P37231); assay: ATG_PPARg_TRANS: Attagene TRANS-FACTORIAL HepG2 Assay for human Peroxisome Proliferator-activated Receptor-gamma (PPARg) (AID 2283007; active = hit-call score of the fitted dose curve at least 0.9, where 1 is the maximum)
Procedure, shortened: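 Multiplexed reporter transcription units in HepG2, 24 h dosing, reporter transcripts quantified by fluorescent RT-PCR and capillary electrophoresis. Increase over DMSO scored.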

[11] = target: Nuclear receptor subfamily 1 group I member 2 (Homo sapiens) (UniProt O75469); assay: ATG_PXR_TRANS: Attagene TRANS-FACTORIAL HepG2 Assay for human Pregnane X Receptor (PXR) (AID 2283008; active = hit-call score of the fitted dose curve at least 0.9, where 1 is the maximum)
Procedure, shortened: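 Fluorescence intensity of FAM-labelled, HpaI-digested reporter amplicons, separated by capillary electrophoresis, quantifies induction. HepG2 cells with PXR-Gal4 trans-reporter system were exposed 24 h; DMSO defines baseline.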

[12] = target: human Retinoic Acid Receptor gamma (RARg), RARG (gene 5916) (UniProt P13631); assay: ATG_RARg_TRANS: Attagene TRANS-FACTORIAL HepG2 Assay for human Retinoic Acid Receptor gamma (RARg) (AID 2283009; active = hit-call score of the fitted dose curve at least 0.9, where 1 is the maximum;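 for AC50: AC50 is for reporter induction above DMSO meaning RARg activation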)
Procedure, shortened: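 HepG2 transiently transfected with GAL4-UAS reporter units and chimeric NR-Gal4 constructs; 24 h compound exposure. Reporter mRNA quantified by RT-PCR, FAM labeling, HpaI digestion and capillary electrophoresis; gain-of-signal versus DMSO.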

[13] = BSK_3C_TissueFactor: BioMAP Diversity Plus: 3C Assay for Tissue Factor Biomarker Activity (AID 2282997); conditions: BioMAP 3C HUVEC, tissue factor biomarker readout; actives raise or lower the signal
Procedure, shortened: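 HUVEC were treated 24 h, then surface tissue factor measured by ELISA and fitted bidirectionally against DMSO. Parallel SRB total-protein staining assessed overt cytotoxicity at the same time point.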

[14] = BSK_3C_uPAR: BioMAP Diversity Plus: 3C Assay for Urokinase-type plasminogen activator receptor (uPAR) Biomarker Activity (AID 2282998); conditions: BioMAP 3C HUVEC, uPAR biomarker ELISA; actives raise or lower the signal
Procedure, shortened: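 HUVEC primary cells; 24 h post-dose; uPAR by ELISA; gain or loss of signal fitted bidirectionally vs DMSO baseline.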

[15] = BSK_3C_VCAM1: BioMAP Diversity Plus: 3C Assay for Vascular cell adhesion molecule 1 (VCAM1) Biomarker Activity (AID 2282999); conditions: BioMAP 3C HUVEC, VCAM1 ELISA, cytokine-stimulated; actives raise or lower the signal
Procedure, shortened: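 Human umbilical vein endothelial cells (3C system), biomarker read by ELISA 24 h after dosing; bidirectional fit against DMSO baseline. Cytotoxicity tracked by SRB total-protein staining in parallel cultures at biomarker time.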

[16] = BSK_4H_Eotaxin3: BioMAP Diversity Plus: 4H Assay for Eotaxin 3 Biomarker Activity (AID 2283000); conditions: primary human endothelial cells (HUVEC); actives raise or lower the signal;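 for outcome: CCL26 protein level quantified by ELISA in parallel with SRB cytotoxicity check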
Procedure, shortened: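 Eotaxin-3 (CCL26) levels were measured by ELISA in HUVEC primary cultures 24 h post-dosing. Gain or loss of signal was fitted in both directions, with DMSO serving as baseline and negative control.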

[17] = read-out: Intercellular Adhesion Molecule 1 (ICAM1), ICAM1 (gene 3383); assay: BSK_3C_ICAM1: BioMAP Diversity Plus: 3C Assay for Intercellular Adhesion Molecule 1 (ICAM1) Biomarker Activity (AID 2283003); conditions: primary human endothelial cells (HUVEC); actives raise or lower the signal
Procedure, shortened: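 HUVEC primary cells stimulated under 3C conditions; ICAM1 measured by ELISA 24 h after compound dosing. Curves fitted bidirectionally against the DMSO baseline. Overt cytotoxicity checked by SRB staining of parallel cultures.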

[18] = BSK_3C_Proliferation: Cell Proliferation Assessment in the BioMAP Diversity Plus: 3C Assay (AID 2283006); conditions: primary human endothelial cells (HUVEC);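 for AC50: potency may reflect either rise or fall in cell number versus DMSO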
Procedure, shortened: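 Subconfluent HUVEC (3C system) cultured with chemical; relative cell number read at 48 h by sulforhodamine B total-protein staining (0.1% SRB after 10% TCA fixation, 560 nm). Bidirectional fit relative to DMSO.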

[19] = target: human RAR-related Orphan Receptor beta (RORb), RORB (gene 6096) (UniProt Q92753); assay: ATG_RORb_TRANS: Attagene TRANS-FACTORIAL HepG2 Assay for human RAR-related Orphan Receptor beta (RORb) (AID 2283010; active = hit-call score of the fitted dose curve at least 0.9, where 1 is the maximum)
Procedure, shortened: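 HepG2 cells transiently transfected with GAL4-UAS reporter units expressing chimeric NR-Gal4 protein; reporter mRNA measured 24 h after dosing by RT-PCR, 6-FAM labelling and capillary electrophoresis. Gain-of-signal fitted relative to DMSO baseline.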

[20] = target: human Retinoic Acid Receptor beta (RARb), RARB (gene 5915) (UniProt P10826); assay: ATG_RARb_TRANS: Attagene TRANS-FACTORIAL HepG2 Assay for human Retinoic Acid Receptor beta (AID 2283004; active = hit-call score of the fitted dose curve at least 0.9, where 1 is the maximum)
Procedure, shortened: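 HepG2 cells were transiently transfected with GAL4-UAS reporter units that report activity of exogenous chimeric NR-Gal4 proteins, then exposed to compound for 24 h. Reporter mRNA was quantified by RT-PCR with capillary electrophoresis fluorescence, as gain of signal over DMSO.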

Chain of human Retinoic Acid Receptor gamma (RARg), RARG (gene 5916) (P13631 whole entry, looked up, the tested form may be a part): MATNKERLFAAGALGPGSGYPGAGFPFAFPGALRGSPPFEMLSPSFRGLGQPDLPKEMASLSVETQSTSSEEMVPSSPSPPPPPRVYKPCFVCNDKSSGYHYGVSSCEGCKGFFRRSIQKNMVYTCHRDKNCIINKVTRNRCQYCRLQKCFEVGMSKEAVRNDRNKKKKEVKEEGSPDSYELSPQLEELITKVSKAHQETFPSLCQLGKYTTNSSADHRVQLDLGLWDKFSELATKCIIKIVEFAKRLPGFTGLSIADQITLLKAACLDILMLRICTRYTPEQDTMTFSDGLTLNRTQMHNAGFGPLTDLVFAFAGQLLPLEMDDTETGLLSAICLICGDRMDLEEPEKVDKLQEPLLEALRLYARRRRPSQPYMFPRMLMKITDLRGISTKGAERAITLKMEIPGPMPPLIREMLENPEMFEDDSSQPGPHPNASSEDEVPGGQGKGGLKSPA
Chain of Nuclear receptor subfamily 1 group I member 2 (Homo sapiens) (O75469 whole entry, looked up, the tested form may be a part): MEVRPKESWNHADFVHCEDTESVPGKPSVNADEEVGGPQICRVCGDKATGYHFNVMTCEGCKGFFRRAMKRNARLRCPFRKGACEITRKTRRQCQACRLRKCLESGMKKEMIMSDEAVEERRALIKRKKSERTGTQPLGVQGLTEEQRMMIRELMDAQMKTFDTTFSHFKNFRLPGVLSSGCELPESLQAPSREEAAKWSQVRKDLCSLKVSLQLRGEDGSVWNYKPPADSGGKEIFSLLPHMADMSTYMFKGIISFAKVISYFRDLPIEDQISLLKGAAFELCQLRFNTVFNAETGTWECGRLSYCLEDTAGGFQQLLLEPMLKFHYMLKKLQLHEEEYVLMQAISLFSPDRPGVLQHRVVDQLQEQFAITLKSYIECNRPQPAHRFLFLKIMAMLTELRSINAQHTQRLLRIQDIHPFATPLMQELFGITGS
Chain of human Retinoic Acid Receptor beta (RARb), RARB (gene 5915) (P10826 whole entry, looked up, the tested form may be a part): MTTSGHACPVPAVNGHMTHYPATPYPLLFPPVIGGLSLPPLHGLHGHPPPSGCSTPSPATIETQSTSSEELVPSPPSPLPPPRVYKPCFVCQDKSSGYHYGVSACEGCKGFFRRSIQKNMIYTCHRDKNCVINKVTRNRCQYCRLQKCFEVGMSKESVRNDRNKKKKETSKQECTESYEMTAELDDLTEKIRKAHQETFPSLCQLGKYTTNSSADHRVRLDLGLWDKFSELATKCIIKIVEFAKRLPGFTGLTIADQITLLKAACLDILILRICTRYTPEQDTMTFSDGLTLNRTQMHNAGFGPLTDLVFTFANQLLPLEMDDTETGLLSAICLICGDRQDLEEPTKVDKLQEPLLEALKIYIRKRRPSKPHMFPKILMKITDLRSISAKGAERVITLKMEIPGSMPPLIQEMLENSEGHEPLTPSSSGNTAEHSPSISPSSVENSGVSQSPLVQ
Chain of human Peroxisome Proliferator-activated Receptor delta (PPARd), PPARD (gene 5467) (Q03181 whole entry, looked up, the tested form may be a part): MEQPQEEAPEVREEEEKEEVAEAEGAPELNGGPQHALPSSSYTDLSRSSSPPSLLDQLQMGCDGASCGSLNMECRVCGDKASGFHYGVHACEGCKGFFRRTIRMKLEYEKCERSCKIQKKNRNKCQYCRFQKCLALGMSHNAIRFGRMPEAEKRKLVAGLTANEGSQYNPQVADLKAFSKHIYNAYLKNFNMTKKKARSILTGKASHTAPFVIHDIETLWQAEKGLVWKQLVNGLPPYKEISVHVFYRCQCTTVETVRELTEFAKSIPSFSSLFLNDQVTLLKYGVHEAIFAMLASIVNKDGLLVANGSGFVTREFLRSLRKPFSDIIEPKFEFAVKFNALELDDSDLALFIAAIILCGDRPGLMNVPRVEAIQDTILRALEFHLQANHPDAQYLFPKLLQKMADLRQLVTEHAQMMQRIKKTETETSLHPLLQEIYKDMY
Chain of human Peroxisome Proliferator-activated Receptor alpha (PPARa), PPARA (gene 5465) (Q07869 whole entry, looked up, the tested form may be a part): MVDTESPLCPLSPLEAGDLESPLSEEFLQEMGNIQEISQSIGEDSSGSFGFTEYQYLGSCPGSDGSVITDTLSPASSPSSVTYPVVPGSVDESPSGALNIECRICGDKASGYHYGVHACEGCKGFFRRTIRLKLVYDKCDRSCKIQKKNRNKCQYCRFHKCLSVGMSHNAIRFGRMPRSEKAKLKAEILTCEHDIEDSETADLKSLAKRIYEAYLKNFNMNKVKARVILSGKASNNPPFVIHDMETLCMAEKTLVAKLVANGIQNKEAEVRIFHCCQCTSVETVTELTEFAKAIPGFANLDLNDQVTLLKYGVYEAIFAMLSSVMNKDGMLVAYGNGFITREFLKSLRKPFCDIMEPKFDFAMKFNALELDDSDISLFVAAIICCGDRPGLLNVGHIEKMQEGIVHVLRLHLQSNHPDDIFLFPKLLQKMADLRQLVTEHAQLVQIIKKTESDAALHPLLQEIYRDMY
Chain of Retinoic acid receptor alpha (Homo sapiens) (P10276 whole entry, looked up, the tested form may be a part): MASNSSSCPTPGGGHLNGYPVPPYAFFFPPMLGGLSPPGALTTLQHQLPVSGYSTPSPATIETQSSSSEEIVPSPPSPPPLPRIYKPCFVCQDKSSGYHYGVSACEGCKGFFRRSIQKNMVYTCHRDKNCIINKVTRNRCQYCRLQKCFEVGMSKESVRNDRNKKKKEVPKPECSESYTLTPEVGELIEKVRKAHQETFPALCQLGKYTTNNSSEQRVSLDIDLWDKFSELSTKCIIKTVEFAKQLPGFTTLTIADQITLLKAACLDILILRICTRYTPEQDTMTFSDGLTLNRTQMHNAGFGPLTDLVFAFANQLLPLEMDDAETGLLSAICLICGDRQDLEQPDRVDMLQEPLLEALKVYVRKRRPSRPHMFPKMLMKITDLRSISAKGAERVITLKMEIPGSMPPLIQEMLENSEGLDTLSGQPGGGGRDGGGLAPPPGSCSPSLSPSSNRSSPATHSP
Chain of Myc proto-oncogene protein (Homo sapiens) (P01106 whole entry, looked up, the tested form may be a part): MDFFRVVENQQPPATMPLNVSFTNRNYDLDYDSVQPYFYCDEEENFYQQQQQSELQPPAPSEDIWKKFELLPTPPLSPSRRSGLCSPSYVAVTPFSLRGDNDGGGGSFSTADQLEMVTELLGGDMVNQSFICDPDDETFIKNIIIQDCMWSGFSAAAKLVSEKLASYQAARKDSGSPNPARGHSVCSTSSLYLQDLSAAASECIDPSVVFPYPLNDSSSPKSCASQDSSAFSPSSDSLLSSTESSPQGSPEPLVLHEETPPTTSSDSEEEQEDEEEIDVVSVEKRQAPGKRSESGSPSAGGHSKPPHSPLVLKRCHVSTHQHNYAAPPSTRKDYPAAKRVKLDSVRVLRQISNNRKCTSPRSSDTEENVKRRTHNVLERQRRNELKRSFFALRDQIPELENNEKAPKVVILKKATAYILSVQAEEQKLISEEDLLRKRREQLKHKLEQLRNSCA
Chain of Cellular tumor antigen p53 (Homo sapiens) (P04637 whole entry, looked up): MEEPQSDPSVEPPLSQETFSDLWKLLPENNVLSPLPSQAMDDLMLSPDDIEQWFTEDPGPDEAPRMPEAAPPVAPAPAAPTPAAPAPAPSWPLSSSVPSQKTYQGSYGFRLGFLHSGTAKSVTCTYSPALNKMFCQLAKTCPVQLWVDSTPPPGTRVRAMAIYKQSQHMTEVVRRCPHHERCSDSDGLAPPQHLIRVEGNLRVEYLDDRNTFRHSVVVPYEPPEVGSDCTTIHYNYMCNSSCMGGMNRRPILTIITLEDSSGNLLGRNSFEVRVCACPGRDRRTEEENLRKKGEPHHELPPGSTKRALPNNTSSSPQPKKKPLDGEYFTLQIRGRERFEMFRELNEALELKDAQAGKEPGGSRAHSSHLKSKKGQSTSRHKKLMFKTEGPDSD
Chain of human RAR-related Orphan Receptor beta (RORb), RORB (gene 6096) (Q92753 whole entry, looked up, the tested form may be a part): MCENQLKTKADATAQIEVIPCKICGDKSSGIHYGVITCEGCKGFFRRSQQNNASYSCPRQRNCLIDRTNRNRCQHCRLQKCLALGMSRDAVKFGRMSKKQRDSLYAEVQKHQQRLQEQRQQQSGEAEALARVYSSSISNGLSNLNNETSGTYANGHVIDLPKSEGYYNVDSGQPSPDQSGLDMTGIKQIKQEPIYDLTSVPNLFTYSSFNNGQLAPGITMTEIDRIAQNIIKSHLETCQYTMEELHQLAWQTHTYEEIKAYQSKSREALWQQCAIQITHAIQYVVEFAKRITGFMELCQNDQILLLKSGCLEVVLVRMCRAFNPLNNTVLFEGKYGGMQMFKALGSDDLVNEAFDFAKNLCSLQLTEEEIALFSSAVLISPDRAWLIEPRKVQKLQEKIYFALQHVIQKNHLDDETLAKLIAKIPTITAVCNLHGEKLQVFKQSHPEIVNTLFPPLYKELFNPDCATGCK
Chain of Peroxisome proliferator-activated receptor gamma (Homo sapiens) (P37231 whole entry, looked up): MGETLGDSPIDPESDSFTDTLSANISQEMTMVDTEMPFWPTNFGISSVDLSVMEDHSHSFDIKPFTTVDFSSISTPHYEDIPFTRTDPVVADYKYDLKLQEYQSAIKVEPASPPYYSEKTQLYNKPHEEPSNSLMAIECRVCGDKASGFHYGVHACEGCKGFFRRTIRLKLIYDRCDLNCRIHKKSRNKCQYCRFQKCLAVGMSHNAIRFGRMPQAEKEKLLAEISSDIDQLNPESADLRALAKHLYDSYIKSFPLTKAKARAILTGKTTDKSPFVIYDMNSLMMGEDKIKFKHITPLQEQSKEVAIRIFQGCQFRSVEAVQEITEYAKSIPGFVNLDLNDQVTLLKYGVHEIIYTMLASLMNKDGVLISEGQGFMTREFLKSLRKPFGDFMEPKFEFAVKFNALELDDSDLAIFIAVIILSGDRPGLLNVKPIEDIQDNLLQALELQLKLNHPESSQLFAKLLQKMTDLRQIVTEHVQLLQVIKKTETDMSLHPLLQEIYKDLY

## Nc1ccc(N=Nc2ccccc2)c(N)n1
[1]
  outcome: inactive
[2]
  outcome: inactive
[3]
  outcome: inactive
[4]
  AC50: 15.3 µM (active)
[5]
  AC50: 69.7 µM (active)
[6]
  outcome: inactive
[7]
  AC50: 44.6 µM (active)
[8]
  outcome: inactive
[9]
  outcome: inactive
[10]
  AC50: 59.4 µM (active)
[11]
  outcome: inactive
[12]
  outcome: inactive

## N#[N+]c1ccc2c(S(=O)(=O)[O-])cccc2c1O
[1]
  outcome: inactive
[2]
  outcome: inactive
[3]
  outcome: inactive
[4]
  outcome: inactive
[5]
  outcome: inactive
[6]
  outcome: inactive
[13]
  outcome: inactive
[14]
  outcome: inactive
[15]
  outcome: inactive
[16]
  outcome: inactive
[17]
  outcome: inactive
[18]
  outcome: inactive
[12]
  outcome: inactive
[19]
  outcome: inactive

## O=C1CCCCCCCCCCC(=O)OCCO1
[1]
  outcome: inactive
[2]
  outcome: inactive
[3]
  outcome: inactive
[4]
  outcome: inactive
[5]
  outcome: inactive
[6]
  outcome: inactive
[7]
  outcome: inactive
[20]
  outcome: inactive
[9]
  outcome: inactive
[10]
  outcome: inactive
[11]
  outcome: inactive
[12]
  outcome: inactive

## CC(C)(c1cc(Br)c(OCCO)c(Br)c1)c1cc(Br)c(OCCO)c(Br)c1
[1]
  AC50: 45.1 µM (active)
[2]
  outcome: inactive
[3]
  outcome: inactive
[4]
  AC50: 18.6 µM (active)
[5]
  AC50: 17.7 µM (active)
[6]
  AC50: 7 µM (active)
[13]
  AC50: 16.2 µM (active)
[14]
  AC50: 16.2 µM (active)
[15]
  AC50: 27.3 µM (active)
[16]
  AC50: 8.31 µM (active)
[8]
  outcome: inactive
[17]
  AC50: 28 µM (active)
[20]
  outcome: inactive
[9]
  outcome: inactive
[18]
  AC50: 11.9 µM (active)
[10]
  AC50: 2.78 µM (active)
[11]
  AC50: 1.71 µM (active)
[12]
  AC50: 0.454 µM (active)

## C=C1C2CCC(C2)C1(C)C (configuration not stated)
[1]
  outcome: inactive
[2]
  outcome: inactive
[3]
  outcome: inactive
[4]
  outcome: inactive
[5]
  outcome: inactive
[6]
  outcome: inactive
[8]
  outcome: inactive
[9]
  outcome: inactive
[11]
  AC50: 18.9 µM (active)
[12]
  outcome: inactive
[19]
  outcome: inactive

## O=S(=O)(O)c1ccccc1C=Cc1ccc(-c2ccc(C=Cc3ccccc3S(=O)(=O)O)cc2)cc1
[1]
  outcome: inactive
[2]
  outcome: inactive
[3]
  outcome: inactive
[4]
  outcome: inactive
[5]
  outcome: inactive
[6]
  outcome: inactive
[7]
  outcome: inactive
[9]
  outcome: inactive
[10]
  outcome: inactive

## CC(=O)OCC(=O)[C@@]12N=C(C)O[C@@H]1C[C@H]1[C@@H]3CCC4=CC(=O)C=C[C@]4(C)[C@H]3[C@@H](O)C[C@@]12C
[1]
  outcome: inactive
[2]
  outcome: inactive
[3]
  outcome: inactive
[4]
  outcome: inactive
[5]
  outcome: inactive
[6]
  outcome: inactive
[8]
  outcome: inactive
[10]
  outcome: inactive
[11]
  outcome: inactive

## CC(C)C1=CC2=CC[C@@H]3[C@](C)(CCC[C@@]3(C)C(=O)O)[C@H]2CC1
[1]
  outcome: inactive
[2]
  outcome: inactive
[3]
  AC50: 157 µM (active)
[4]
  AC50: 19.8 µM (active)
[5]
  outcome: inactive
[6]
  outcome: inactive
[20]
  outcome: inactive
[10]
  AC50: 43.9 µM (active)
[11]
  AC50: 1.55 µM (active)

## O=S(=O)(O)c1cc(S(=O)(=O)O)c2ccc3c(S(=O)(=O)O)cc(S(=O)(=O)O)c4ccc1c2c43
[1]
  outcome: inactive
[2]
  outcome: inactive
[3]
  outcome: inactive
[4]
  outcome: inactive
[5]
  outcome: inactive
[6]
  outcome: inactive
[8]
  outcome: inactive
[9]
  outcome: inactive
[12]
  outcome: inactive
[19]
  outcome: inactive

## CCOCC(=O)O
[1]
  outcome: inactive
[2]
  outcome: inactive
[3]
  outcome: inactive
[4]
  outcome: inactive
[5]
  outcome: inactive
[6]
  outcome: inactive
[8]
  outcome: inactive
[11]
  outcome: inactive
